24 molecules from PubChem BioAssay (EPA / NIEHS) can be followed below.

Activity calls are given as the source filed them. The calls were made as follows: active = hit-call score of the fitted dose curve at least 0.9, where 1 is the maximum; inactive = score below 0.9.

Experiment [1] can be described thus: ATG_GRE_CIS: Attagene CIS-FACTORIAL HepG2 Assay for human Glucocorticoid Response Elements (GRE) (AID 2282947). The following applies: HepG2 GRE cis-reporter, Attagene multiplex mRNA; actives raise or lower the signal. Put shortly: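 Endogenous transcription factor activity is read through cis-element reporter constructs transiently transfected into HepG2 cells. After 24 h treatment, labelled RT-PCR products are resolved by capillary electrophoresis; DMSO sets baseline for bidirectional curve fitting.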

Experiment [2] is described as follows: ATG_ISRE_CIS: Attagene CIS-FACTORIAL HepG2 Assay for human Interferon Regulatory Factor 1 (IRF1) binding to an Interferon-Stimulated Response Element (ISRE) (AID 2282948). The following applies: HepG2 ISRE cis-reporter (Attagene), mRNA transcription readout; actives raise or lower the signal. In outline: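 Quantitation relies on labelled RT-PCR fragments separated by capillary electrophoresis. Human HepG2 cells bearing cis-promoter reporter constructs were treated 24 h; DMSO served as baseline for bidirectional fitting.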

Experiment [3] is described as follows: ATG_M_32_CIS: Attagene CIS-FACTORIAL HepG2 Assay for M32 Transcription Factor (Internal Marker) (AID 2282949).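 Also: background control marker of the multiplexed CIS panel rather than a real target.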 The following applies: HepG2 Attagene cis-factorial M32 reporter, mRNA; actives raise or lower the signal. In outline:
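Internal background marker read-out: RT-PCR/capillary electrophoresis fluorescence of reporter transcripts from transiently transfected HepG2 cells after 24 h chemical exposure. Activity fitted bidirectionally relative to DMSO negative control.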

A short description of experiment [4]: ATG_M_06_CIS: Attagene CIS-FACTORIAL HepG2 Assay for M06 Transcription Factor (Internal Marker) (AID 2282950). The following applies: HepG2 Attagene CIS-FACTORIAL M06 internal marker reporter; actives raise or lower the signal. Put shortly:
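Steps: transfect HepG2 with multiplexed cis-element reporter constructs; dose chemical 24 h; extract RNA with DNase treatment; reverse-transcribe, PCR-amplify, 6-FAM label, HpaI digest; separate fragments by capillary electrophoresis. Activity fitted both directions versus DMSO.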

The target in experiment [5] is Hypoxia-inducible factor 1-alpha (Homo sapiens) (UniProt Q16665). The experiment is described as follows: ATG_HIF1a_CIS: Attagene CIS-FACTORIAL HepG2 Assay for human Hypoxia Inducible Factor 1 (HIF1A) (AID 2282951). The following applies: HepG2 Attagene cis-factorial HIF1a reporter transcription; actives raise or lower the signal. Put shortly: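 Measures endogenous transcription-factor activity through cis-regulated reporter mRNA in HepG2. Cells dosed 24 h; transcripts quantified by RT-PCR with 6-FAM-labelled products separated by capillary electrophoresis; DMSO serves as negative control.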

Experiment [6] has as its target Hepatocyte nuclear factor 6 (Homo sapiens) (UniProt Q9UBC0). Description: ATG_HNF6_CIS: Attagene CIS-FACTORIAL HepG2 Assay for human Hepatocyte Nuclear Factor 6 (HNF6) (AID 2282952). The following applies: HepG2 Attagene cis-factorial HNF6 reporter transcription; actives raise or lower the signal. In outline:
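HepG2 cells transiently transfected with cis-element-driven multiplexed reporter units measuring endogenous transcription factor activity. After 24 h exposure, reporter mRNA quantified by RT-PCR, FAM-labelled fragments and capillary electrophoresis; bidirectional fitting versus DMSO.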

Experiment [7] addresses Heat shock factor protein 1 (Homo sapiens) (UniProt Q00613). The experiment is described as follows: ATG_HSE_CIS: Attagene CIS-FACTORIAL HepG2 Assay for human Heat Shock Transcription Factor 1 (HSE) (AID 2282953). The following applies: HepG2 HSE cis-reporter, Attagene RNA transcription; actives raise or lower the signal. In outline: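 Cells were transfected with cis-element-driven reporter constructs, dosed for 24 h, then total RNA was reverse-transcribed and reporter cDNA amplified, FAM-labelled and digested with HpaI. Fragments were resolved by capillary electrophoresis; gain or loss was fitted against DMSO.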

A short description of experiment [8]: ATG_MRE_CIS: Attagene CIS-FACTORIAL HepG2 Assay for human Metal Responsive Element (MRE) (AID 2282954). The following applies: HepG2 MRE cis-reporter transcription, Attagene multiplex; actives raise or lower the signal. In outline:
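Fluorescent reporter fragments separated by capillary electrophoresis give mRNA induction for the MRE unit after 24 h treatment of transfected HepG2 cells. Endogenous transcription-factor activity is read; DMSO serves as negative control and baseline.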

Experiment [9] in a line: ATG_PBREM_CIS: Attagene CIS-FACTORIAL HepG2 Assay for human Phenobarbital-responsive Enhancer Module (PBREM) (AID 2282955). The following applies: HepG2 PBREM cis-reporter, Attagene multiplexed transcription; actives raise or lower the signal. In outline: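 Fluorescence of labelled reporter cDNA fragments, resolved by capillary electrophoresis, gives mRNA induction in transfected HepG2 cells treated for 24 h; DMSO serves as negative control and baseline.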

In experiment [10] the target is Paired box protein Pax-6 (Homo sapiens) (UniProt P26367). The experiment is described as follows: ATG_Pax6_CIS: Attagene CIS-FACTORIAL HepG2 Assay for human Paired Box 6 (PAX6) (AID 2282956). The following applies: HepG2 CIS-FACTORIAL PAX6 reporter transcription, RNA readout; actives raise or lower the signal. Put shortly:
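After twenty-four hours of chemical exposure, transfected HepG2 cells are harvested for RNA. Cis-promoter reporter transcripts are amplified, fluorescently labelled and sized by capillary electrophoresis, with gain and loss of signal scored against DMSO.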

In general, AC50 refers to the concentration giving half of the maximal activity seen.

Sequence of Heat shock factor protein 1 (Homo sapiens) (Q00613 whole entry, looked up, the tested form may be a part): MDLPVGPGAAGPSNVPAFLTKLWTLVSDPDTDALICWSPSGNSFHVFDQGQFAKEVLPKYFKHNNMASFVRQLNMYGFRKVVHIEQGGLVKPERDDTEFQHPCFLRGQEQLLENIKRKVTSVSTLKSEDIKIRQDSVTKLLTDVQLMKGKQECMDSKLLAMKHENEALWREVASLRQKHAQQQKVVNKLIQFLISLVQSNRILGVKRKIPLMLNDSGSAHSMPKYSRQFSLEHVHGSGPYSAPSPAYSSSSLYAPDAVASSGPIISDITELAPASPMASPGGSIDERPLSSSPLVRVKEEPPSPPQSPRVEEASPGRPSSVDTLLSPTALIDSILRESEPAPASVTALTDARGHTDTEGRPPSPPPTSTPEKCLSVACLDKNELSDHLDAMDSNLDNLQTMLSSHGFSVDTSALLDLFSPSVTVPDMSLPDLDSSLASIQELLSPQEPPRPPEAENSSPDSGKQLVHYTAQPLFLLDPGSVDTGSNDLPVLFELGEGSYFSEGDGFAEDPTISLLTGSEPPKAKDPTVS
Sequence of Hepatocyte nuclear factor 6 (Homo sapiens) (Q9UBC0 whole entry, looked up, the tested form may be a part): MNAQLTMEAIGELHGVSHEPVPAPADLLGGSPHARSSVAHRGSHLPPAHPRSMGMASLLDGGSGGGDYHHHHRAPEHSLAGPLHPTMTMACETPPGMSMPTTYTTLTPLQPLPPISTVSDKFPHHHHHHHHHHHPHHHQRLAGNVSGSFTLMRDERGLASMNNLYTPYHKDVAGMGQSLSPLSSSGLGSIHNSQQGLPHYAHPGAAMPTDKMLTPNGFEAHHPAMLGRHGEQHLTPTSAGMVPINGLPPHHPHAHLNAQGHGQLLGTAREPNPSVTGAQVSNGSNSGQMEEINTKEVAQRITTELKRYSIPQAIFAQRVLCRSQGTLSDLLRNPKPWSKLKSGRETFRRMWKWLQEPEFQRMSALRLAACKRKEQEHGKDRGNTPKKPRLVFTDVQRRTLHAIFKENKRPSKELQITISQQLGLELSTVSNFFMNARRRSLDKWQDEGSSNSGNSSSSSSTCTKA
Sequence of Hypoxia-inducible factor 1-alpha (Homo sapiens) (Q16665 whole entry, looked up): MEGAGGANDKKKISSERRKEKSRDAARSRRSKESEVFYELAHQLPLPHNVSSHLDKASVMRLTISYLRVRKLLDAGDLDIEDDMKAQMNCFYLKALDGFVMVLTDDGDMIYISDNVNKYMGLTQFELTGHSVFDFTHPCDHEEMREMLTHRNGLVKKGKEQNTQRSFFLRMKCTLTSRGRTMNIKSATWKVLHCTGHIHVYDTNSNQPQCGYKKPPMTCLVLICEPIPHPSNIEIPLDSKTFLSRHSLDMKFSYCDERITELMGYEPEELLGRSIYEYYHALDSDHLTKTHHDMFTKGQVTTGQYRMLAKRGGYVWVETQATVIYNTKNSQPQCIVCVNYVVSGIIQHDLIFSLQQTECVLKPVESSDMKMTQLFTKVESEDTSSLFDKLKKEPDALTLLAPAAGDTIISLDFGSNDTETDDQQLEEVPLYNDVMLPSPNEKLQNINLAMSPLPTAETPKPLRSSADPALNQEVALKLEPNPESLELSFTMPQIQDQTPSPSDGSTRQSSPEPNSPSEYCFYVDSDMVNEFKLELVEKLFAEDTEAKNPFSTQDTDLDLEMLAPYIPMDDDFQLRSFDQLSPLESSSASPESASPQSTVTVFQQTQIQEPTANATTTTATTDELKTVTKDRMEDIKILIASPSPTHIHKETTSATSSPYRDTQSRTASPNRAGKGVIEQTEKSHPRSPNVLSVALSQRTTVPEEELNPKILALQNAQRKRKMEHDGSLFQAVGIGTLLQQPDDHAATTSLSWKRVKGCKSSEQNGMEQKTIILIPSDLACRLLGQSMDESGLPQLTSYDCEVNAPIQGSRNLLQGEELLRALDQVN
Sequence of Paired box protein Pax-6 (Homo sapiens) (P26367 whole entry, looked up): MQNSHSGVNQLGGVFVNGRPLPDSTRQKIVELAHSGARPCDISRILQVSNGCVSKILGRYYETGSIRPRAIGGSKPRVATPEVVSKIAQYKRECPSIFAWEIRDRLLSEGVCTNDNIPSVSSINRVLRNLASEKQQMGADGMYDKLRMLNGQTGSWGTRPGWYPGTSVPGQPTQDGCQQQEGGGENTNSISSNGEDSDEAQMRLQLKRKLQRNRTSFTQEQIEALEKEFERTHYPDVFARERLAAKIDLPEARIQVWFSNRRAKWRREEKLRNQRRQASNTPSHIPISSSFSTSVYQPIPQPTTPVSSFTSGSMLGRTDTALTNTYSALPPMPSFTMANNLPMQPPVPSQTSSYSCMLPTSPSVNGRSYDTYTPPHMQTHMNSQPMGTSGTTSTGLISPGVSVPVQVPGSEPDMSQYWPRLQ

For the molecule `CCOC(=O)[C@@H](C)Oc1ccc(Oc2nc3ccc(Cl)cc3o2)cc1`, the molecule was called inactive in [1], in experiment [2], in [3], in [4], in experiment [5] and in [6]. The molecule was classed as inactive in experiment [7], in experiment [8], in experiment [9] and in [10].

`CC1(C)C(=O)N(Cl)C(=O)N1Br`: the result in experiment [1], in [2], in experiment [3], in experiment [4], in experiment [5] and in experiment [6] was inactive. The molecule was classed as inactive in experiment [7], in [8], in [9] and in experiment [10].

For the molecule `C=CCN(CC=C)CC=C`, the molecule was called inactive in experiment [1], in experiment [2], in [3], in experiment [4], in [5] and in [6]. Besides, the result in experiment [7], in experiment [8], in [9] and in experiment [10] was inactive.

Take `CC(CN=Cc1ccccc1O)N=Cc1ccccc1O` (stereo not given): the result in [1], in experiment [2], in experiment [3], in experiment [4], in experiment [6] and in experiment [7] was inactive. Also, the result in experiment [9] and in experiment [10] was inactive. For the same molecule, the AC50 in experiment [5] is 72.3 µM (active); in [8], 26.8 µM (active).

`NCCNc1cccc2ccccc12`: the call in [1], in experiment [2], in [3], in experiment [4], in experiment [6] and in experiment [7] was inactive. Moreover, in [9], the outcome was inactive. The AC50 is 100 µM (active) in [5], 156 µM (active) in [8] and 100 µM (active) in experiment [10].

As to `CC1(C)CCC[C@]2(C)[C@H]3CCO[C@]3(C)CC[C@@H]12`, the molecule was classed as inactive in [1], in experiment [2], in experiment [3], in experiment [4], in experiment [5] and in experiment [6]. Further, the call in experiment [8], in [9] and in experiment [10] was inactive. Further, the half-maximal activity concentration (AC50) in experiment [7] was 178 µM (active).

Take `C=CC(C)(O)CCC=C(C)C` (stereo not given): the molecule was called inactive in [1], in [2], in [3], in experiment [4], in experiment [5] and in experiment [6]. Besides, the molecule was called inactive in experiment [7], in [8], in [9] and in [10].

Take `CCCC(O)C(O)CO` (stereo not given): the call in experiment [1], in [2], in [3], in experiment [4], in [5] and in [6] was inactive. In addition, the molecule was called inactive in experiment [7], in [8], in [9] and in [10].

Turning to `CC1=NN(c2ccc(S(=O)(=O)O)cc2)C(=O)C1`, the result in [1], in experiment [2], in experiment [3], in experiment [4], in experiment [5] and in experiment [6] was inactive. The result in [7], in experiment [8], in [9] and in [10] was inactive.

In the case of `CC1(C)C2=CCCC(C)(C)[C@]23CC[C@H]1C3`, the molecule was classed as inactive in experiment [1], in experiment [2], in [3], in [4], in experiment [5] and in experiment [6]. Further, the call in [7], in experiment [9] and in experiment [10] was inactive. The AC50 in [8] was 100 µM (active).

Take `C=CC(=O)OCCC#N`: the AC50 is 64.2 µM (active) in [1]; 70 µM (active) in experiment [2]; 56.6 µM (active) in experiment [5]; 170 µM (active) in [7]; 86.2 µM (active) in experiment [8]; 47.9 µM (active) in experiment [10]. The outcome in experiment [3], in experiment [4], in experiment [6] and in experiment [9] was inactive.

In the case of `ClC(c1ccccc1)(c1ccccc1)c1ccccc1`, the outcome in [1], in experiment [2], in experiment [3], in experiment [4], in experiment [5] and in [6] was inactive. In addition, the result in experiment [7], in [8], in experiment [9] and in experiment [10] was inactive.

With `C1=CC2C3C=CC(C3)C2C1` (stereo not given), the result in experiment [1], in [2], in experiment [3], in [4], in experiment [5] and in [6] was inactive. Further, the outcome in [7], in experiment [8], in [9] and in experiment [10] was inactive.

For the molecule `CCCCOCC`, the result in [1], in [2], in [3], in experiment [4], in [5] and in experiment [6] was inactive. In addition, the molecule was classed as inactive in experiment [7], in experiment [8], in [9] and in experiment [10].

As to `CCOC(=O)CN`, the result in experiment [1], in experiment [2], in experiment [3], in [4], in [5] and in experiment [6] was inactive. In addition, the molecule was called inactive in experiment [7], in experiment [8], in [9] and in [10].

For `NCC1CCCC(CN)C1` (stereo not given), the result in [1], in [2], in [3], in experiment [4], in [5] and in experiment [6] was inactive. Moreover, the outcome in experiment [7], in [8], in [9] and in experiment [10] was inactive.

Regarding `CC(C)=CCCC(C)CCOC=O` (stereo not given), the result in [1], in experiment [2], in [3], in experiment [4], in experiment [5] and in [6] was inactive. The molecule was called inactive in [7], in experiment [8], in experiment [9] and in experiment [10].

Regarding `Cc1occc(=O)c1OC(=O)C(C)C`, the molecule was called inactive in [1], in [2], in experiment [3], in experiment [4], in [5] and in [6]. The result in experiment [7], in [8], in [9] and in experiment [10] was inactive.

For `CCC(=O)O[C@@H]1C[C@H]2CC[C@]1(C)C2(C)C`, the call in experiment [1], in [2], in [3], in experiment [4], in experiment [5] and in experiment [6] was inactive. In addition, the molecule was classed as inactive in [7], in experiment [8], in [9] and in [10].

Consider `CCCC(=O)OCCc1ccccc1`, for which the molecule was classed as inactive in experiment [1], in experiment [2], in [3], in [4], in experiment [5] and in experiment [6]. Moreover, the molecule was called inactive in [7], in experiment [8], in experiment [9] and in experiment [10].

On to `CC(C)CCCCCCCCCCCCCCC(=O)O`, for which the result in experiment [1], in [2], in experiment [3], in experiment [4], in experiment [5] and in experiment [6] was inactive. The call in experiment [7], in experiment [8], in experiment [9] and in [10] was inactive.

For the molecule `COc1ccc(N=Nc2cc(C)c(N=Nc3ccc(S(=O)(=O)O)cc3)cc2OC)cc1`, the call in experiment [1], in experiment [2], in experiment [3], in [4], in [5] and in [6] was inactive. The molecule was called inactive in [8] and in [9]. The AC50 in experiment [7] and in [10] was 100 µM (active) in each case.

With `CC(=O)C1(C)CC2=C(CCCC2(C)C)CC1C` (stereo not given), the result in experiment [1], in experiment [3], in experiment [4], in [5], in [7] and in experiment [10] was inactive. For the same molecule, the concentration at half-maximal activity (AC50) in experiment [2] is 152 µM (active); in experiment [6], 134 µM (active); in [8] it was 160 µM (active); in experiment [9], 100 µM (active).

Consider `C=C(C#N)C(=O)OCC`, for which the molecule was called inactive in experiment [1], in experiment [3], in experiment [4], in experiment [5], in experiment [6] and in [8]. The result in [9] and in experiment [10] was inactive. Besides, the results for the AC50 in [2] and in experiment [7] were 169 µM (active) and 144 µM (active), respectively.
